Assay results published in PubChem BioAssay (Tox21).
Records with an inconclusive call do not appear. The source made the active and inactive calls. Calls come from the whole dose curve; as a rule, active = well fitted curve in the direction sought with a large enough effect in the repeat runs; inconclusive = weak or mixed curves; inactive = no such curve, though single readings can be large; an effect the other way counts as inactive or inconclusive.

Assays:
[1] = qHTS RealTime-Glo MT Cell Viability Assay in HepG2 cells - 24 hour (AID 1224867); note: nearly all actives have a fitted effect of over 50% in size
Method in brief: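 Real-time, nonlytic viability: 600 HepG2 cells/well mixed with NanoLuc enzyme plus prosubstrate; 5 h settle, compound (DMSO) added by pintool; luminescence monitored over 40 h at 37 C.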

[2] = qHTS RealTime-Glo MT Cell Viability Assay in HEK293 cells - 32 hour (AID 1224868); note: top concentration of the series differs between compounds; nearly all actives have a fitted effect of over 50% in size
Method in brief: (§1)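 Cells + reagent dispensed (600 cells/well, HEK293) → 5 h at 37 C/5% CO2 → 23 nL compound in DMSO pinned → 40 h at 37 C → luminescence read at 0, 8, 16, 24, 32, 40 h.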

[3] = A CellTox Green Cytotoxicity Assay to monitor cytotoxicity in HEK293 cells - 0 hour (AID 1224869); note: nearly all actives have a fitted effect of over 50% in size
Method in brief: (§2)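 Dead-cell fluorescence measured kinetically: asymmetric cyanine dye, HEK293, 600 cells/well, 5 h settle, 23 nL cpd/DMSO, 37 C, reads 0–40 h every 8 h.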

[4] = qHTS RealTime-Glo MT Cell Viability Assay in HepG2 cells - 40 hour (AID 1224870); note: nearly all actives have a fitted effect of over 50% in size
Method in brief: (§3)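 Real-time viability: cells seeded at 600 per well together with NanoLuc and cell-permeant prosubstrate, compounds added after 5 h incubation. Luminescence tracked at 0, 8, 16, 24, 32 and 40 h of exposure.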

[5] = A CellTox Green Cytotoxicity Assay to monitor cytotoxicity in HEK293 cells - 40 hour (AID 1224871); note: nearly all actives have a fitted effect of over 45% in size
Method in brief: as §2

[6] = qHTS RealTime-Glo MT Cell Viability Assay in HEK293 cells - 16 hour (AID 1224872)
Method in brief: as §1

[7] = qHTS RealTime-Glo MT Cell Viability Assay in HepG2 cells - 8 hour (AID 1224873); note: nearly all actives have a fitted effect of over 55% in size
Method in brief: as §3

[8] = qHTS RealTime-Glo MT Cell Viability Assay in HEK293 cells - 40 hour (AID 1224874); conditions: RealTime-Glo luminescence; max response: active compounds read low; note: nearly all actives have a fitted effect of over 50% in size
Method in brief: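 600 HEK293 cells per well, dispensed already mixed with RealTime-Glo MT reagents. Compound dosing came 5 h later. The same wells were read for luminescence at 0, 8, 16, 24, 32 and 40 h of exposure at 37 C.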

[9] = A CellTox Green Cytotoxicity Assay to monitor cytotoxicity in HEK293 cells - 24 hour (AID 1224875); note: series mostly up to about 77 µM; nearly all actives have a fitted effect of over 45% in size
Method in brief: as §2
% is set by controls: 0 for no effect and ±100 for the full control effect.

N#Cc1cscn1
inactive: outcome [1] | Potency [2] | Potency [3] | outcome [4] | Potency [5] | Potency [6] | outcome [7] | max response [8] 9.48% | Potency [9]

COC(=O)c1cc(Cl)cc(Cl)c1
inactive: outcome [1] | Potency [2] | Potency [3] | outcome [4] | Potency [5] | Potency [6] | outcome [7] | max response [8] -0.635% | Potency [9]

CC(C)=CCC[C@@](C)(O)[C@H]1CC=C(C)CC1
inactive: outcome [1] | Potency [2] | Potency [3] | outcome [4] | Potency [5] | Potency [6] | outcome [7] | max response [8] -0.631% | Potency [9]

CC(=O)c1cc(C)oc1C
inactive: outcome [1] | Potency [2] | Potency [3] | outcome [4] | Potency [5] | Potency [6] | outcome [7] | max response [8] -0.494% | Potency [9]

CCCC(=O)Nc1ccc(OCC(O)CNC(C)C)c(C(C)=O)c1 (configuration not stated)
inactive: outcome [1] | Potency [2] | Potency [3] | outcome [4] | Potency [5] | Potency [6] | outcome [7] | max response [8] 4% | Potency [9]

OCCN1CCOCC1
inactive: outcome [1] | Potency [2] | Potency [3] | outcome [4] | Potency [5] | Potency [6] | outcome [7] | max response [8] 2.9% | Potency [9]

CC1=C(C(=O)O)N2C(=O)[C@@H](NC(=O)[C@H](N)C3=CCC=CC3)[C@H]2SC1
inactive: outcome [1] | Potency [2] | Potency [3] | outcome [4] | Potency [5] | Potency [6] | outcome [7] | max response [8] 0.914% | Potency [9]

CN(C)CCCCl
inactive: outcome [1] | Potency [2] | Potency [3] | outcome [4] | Potency [5] | Potency [6] | outcome [7] | max response [8] 0.853% | Potency [9]

N[C@@H](CSCCCO)C(=O)O
inactive: activity change, negative = cytotoxicity [1] 1.24% [at 15.8 µM] | activity change, negative = cytotoxic [2] 3.39% [at 15.8 µM] | cytotoxicity [3] -3.9% [at 15.8 µM] | activity change, negative = cytotoxic [4] 1.41% [at 15.8 µM] | cytotoxicity increase [5] -5.88% [at 15.8 µM] | activity change, negative = cytotoxicity [6] 2.66% [at 15.8 µM] | viability change, negative = cytotoxic [7] 1.95% [at 15.8 µM] | max response [8] 2.4% | activity change [9] 1.71% [at 15.8 µM, active compounds read high]

CO[C@@]1(NC(=O)Cc2cccs2)C(=O)N2C(C(=O)O)=C(COC(N)=O)CS[C@@H]21
inactive: outcome [1] | Potency [2] | Potency [3] | outcome [4] | Potency [5] | Potency [6] | outcome [7] | max response [8] 0.152% | Potency [9]

CC(C)C1OCCN1CCOC(=O)NCCCCCCNC(=O)OCCN1CCOC1C(C)C (configuration not stated)
inactive: outcome [1] | Potency [2] | Potency [3] | outcome [4] | Potency [5] | Potency [6] | outcome [7] | max response [8] 1.59% | Potency [9]

COC(=O)CCCCC(CCSS/C(CCO)=C(\C)N(C=O)Cc1cnc(C)nc1N)SC(C)=O (configuration not stated)
inactive: outcome [1] | Potency [2] | Potency [3] | outcome [4] | Potency [5] | Potency [6] | outcome [7] | max response [8] 3.28% | Potency [9]

CC(O)COC(C)(C)C (configuration not stated)
inactive: outcome [1] | Potency [2] | Potency [3] | outcome [4] | Potency [5] | Potency [6] | outcome [7] | max response [8] 7.99% | Potency [9]

CCC(=O)Oc1ccc2c(c1)CC[C@@H]1[C@@H]2CC[C@@]2(C)[C@H]1C[C@@H](OC(=O)CC)[C@@H]2OC(=O)CC
inactive: outcome [1] | Potency [2] | Potency [3] | outcome [4] | Potency [5] | Potency [6] | outcome [7] | max response [8] -0.818% | Potency [9]

Cc1c(NC(=O)c2cccnc2)c(=O)n(-c2ccccc2)n1C
inactive: outcome [1] | Potency [2] | Potency [3] | outcome [4] | Potency [5] | Potency [6] | outcome [7] | max response [8] 2.99% | Potency [9]

Cc1ccc(C(=O)O)cc1[N+](=O)[O-]
inactive: outcome [1] | Potency [2] | Potency [3] | outcome [4] | Potency [5] | Potency [6] | outcome [7] | max response [8] 6.44% | Potency [9]

Cn1c(=O)c2[nH]c(Br)nc2n(C)c1=O
inactive: outcome [1] | Potency [2] | Potency [3] | outcome [4] | Potency [5] | Potency [6] | outcome [7] | max response [8] 4.15% | Potency [9]

O=C(CN1CCNCC1)NC1CCCCC1
inactive: outcome [1] | Potency [2] | Potency [3] | outcome [4] | Potency [5] | Potency [6] | outcome [7] | max response [8] 0.0212% | Potency [9]

CO/N=C(/C(=O)N[C@@H]1C(=O)N2C(C(=O)[O-])=C(C[n+]3ccn4ncccc43)CS[C@H]12)c1nsc(N)n1
inactive: outcome [1] | Potency [2] | Potency [3] | outcome [4] | Potency [5] | Potency [6] | outcome [7] | max response [8] 6.83% | Potency [9]

[O-][n+]1cccc(/C(Cl)=N/OC[C@@H](O)CN2CCCCC2)c1
inactive: outcome [1] | Potency [2] | Potency [3] | outcome [4] | Potency [5] | Potency [6] | outcome [7] | max response [8] 2.14% | Potency [9]

CN(C)CCOC(=O)C(c1ccccc1)C1(O)CCCC1 (configuration not stated)
inactive: outcome [1] | Potency [2] | Potency [3] | outcome [4] | Potency [5] | Potency [6] | outcome [7] | max response [8] -2.33% | Potency [9]

CCCSSCCC
inactive: outcome [1] | Potency [2] | Potency [3] | outcome [4] | Potency [5] | Potency [6] | outcome [7] | max response [8] 2.19% | Potency [9]

O=C(NCN1CCOCC1)c1cnccn1
inactive: outcome [1] | Potency [2] | Potency [3] | outcome [4] | Potency [5] | Potency [6] | outcome [7] | max response [8] 2.14% | Potency [9]
